These results are taken from PubChem BioAssay AID1508601 (ICCB-Longwood Screening Facility, Harvard Medical School, 2020).

The whole screen tested about 5,700 compounds, of which about 85 (1%) were called active. Rule as the data show it: active = p53-positive nuclei above about 36% (passing the limit was not always enough); inactive = the rest. The full list was thinned out, with actives kept by preference.

Assay [1] in a line: p53 stabilisation in HPV-positive human cells, imaging, p53-positive nuclei imaging, 24 h, 48 h (AID 1508601). The conditions noted are these: 24/48 h.
Assay [2] has as its target Cellular tumor antigen p53 (Homo sapiens) (UniProt P04637). Described as above. The conditions noted are these: 24/48 h, stronger effect = higher value.
Setting [3] is: measured here: cell number at 24 h, Library stock concentration: 500 nM.
Setting [4] is: measured here: cell number at 24 h, Library stock concentration: 1.5 uM.
Setting [5] is: measured here: cell number at 24 h, Library stock concentration: 4.6 uM.
The mark [6] stands for this setting: measured here: cell number at 24 h, Library stock concentration: 13.7 uM.
The mark [7] stands for this setting: measured here: cell number at 24 h, Library stock concentration: 41 uM.
[8] abbreviates: measured here: cell number at 24 h, Library stock concentration: 123 uM.
Where [9] appears, read: measured here: cell number at 24 h, Library stock concentration: 370 uM.
The mark [10] stands for this setting: measured here: cell number at 24 h, Library stock concentration: 1.111 mM.
The mark [11] stands for this setting: measured here: cell number at 24 h, Library stock concentration: 3.33 mM.
Setting [12] is: measured here: cell number at 24 h, Library stock concentration: 3.333 mM.
[13] abbreviates: measured here: cell number at 24 h, Library stock concentration: 10 mM.
The mark [14] stands for this setting: measured here: cell number at 48 h, Library stock concentration: 500 nM.
Setting [15] is: measured here: cell number at 48 h, Library stock concentration: 1.5 uM.
[16] abbreviates: measured here: cell number at 48 h, Library stock concentration: 4.6 uM.
The mark [17] stands for this setting: measured here: cell number at 48 h, Library stock concentration: 13.7 uM.
The mark [18] stands for this setting: measured here: cell number at 48 h, Library stock concentration: 41 uM.
The mark [19] stands for this setting: measured here: cell number at 48 h, Library stock concentration: 123 uM.
[20] abbreviates: measured here: cell number at 48 h, Library stock concentration: 370 uM.
Setting [21] is: measured here: cell number at 48 h, Library stock concentration: 1.111 mM.
Where [22] appears, read: measured here: cell number at 48 h, Library stock concentration: 3.33 mM.
Where [23] appears, read: measured here: cell number at 48 h, Library stock concentration: 3.333 mM.
The mark [24] stands for this setting: measured here: cell number at 48 h, Library stock concentration: 10 mM.
Where [25] appears, read: Library stock concentration: 500 nM.
The mark [26] stands for this setting: Library stock concentration: 1.5 uM.
Where [27] appears, read: Library stock concentration: 4.6 uM.
[28] abbreviates: Library stock concentration: 13.7 uM.
Where [29] appears, read: Library stock concentration: 41 uM.
Where [30] appears, read: Library stock concentration: 123 uM.
The mark [31] stands for this setting: Library stock concentration: 370 uM.
The mark [32] stands for this setting: Library stock concentration: 1.111 mM.
The mark [33] stands for this setting: Library stock concentration: 3.33 mM.
[34] abbreviates: Library stock concentration: 3.333 mM.
Setting [35] is: Library stock concentration: 10 mM.
Where [36] appears, read: measured here: p53 positive nuclei at 24 h, Library stock concentration: 500 nM.
[37] abbreviates: measured here: p53 positive nuclei at 24 h, Library stock concentration: 1.5 uM.
The mark [38] stands for this setting: measured here: p53 positive nuclei at 24 h, Library stock concentration: 4.6 uM.
[39] abbreviates: measured here: p53 positive nuclei at 24 h, Library stock concentration: 13.7 uM.
The mark [40] stands for this setting: measured here: p53 positive nuclei at 24 h, Library stock concentration: 41 uM.
Where [41] appears, read: measured here: p53 positive nuclei at 24 h, Library stock concentration: 123 uM.
The mark [42] stands for this setting: measured here: p53 positive nuclei at 24 h, Library stock concentration: 370 uM.
The mark [43] stands for this setting: measured here: p53 positive nuclei at 24 h, Library stock concentration: 1.111 mM.
The mark [44] stands for this setting: measured here: p53 positive nuclei at 24 h, Library stock concentration: 3.33 mM.
Where [45] appears, read: measured here: p53 positive nuclei at 24 h, Library stock concentration: 3.333 mM.
Where [46] appears, read: measured here: p53 positive nuclei at 24 h, Library stock concentration: 10 mM.
[47] abbreviates: measured here: cell number at 24 h, concentration not given here.
[48] abbreviates: measured here: cell number at 48 h, concentration not given here.
Setting [49] is: measured here: p53 positive nuclei at 24 h, concentration not given here.

Cellular tumor antigen p53 (Homo sapiens), sequence (P04637 whole entry, looked up): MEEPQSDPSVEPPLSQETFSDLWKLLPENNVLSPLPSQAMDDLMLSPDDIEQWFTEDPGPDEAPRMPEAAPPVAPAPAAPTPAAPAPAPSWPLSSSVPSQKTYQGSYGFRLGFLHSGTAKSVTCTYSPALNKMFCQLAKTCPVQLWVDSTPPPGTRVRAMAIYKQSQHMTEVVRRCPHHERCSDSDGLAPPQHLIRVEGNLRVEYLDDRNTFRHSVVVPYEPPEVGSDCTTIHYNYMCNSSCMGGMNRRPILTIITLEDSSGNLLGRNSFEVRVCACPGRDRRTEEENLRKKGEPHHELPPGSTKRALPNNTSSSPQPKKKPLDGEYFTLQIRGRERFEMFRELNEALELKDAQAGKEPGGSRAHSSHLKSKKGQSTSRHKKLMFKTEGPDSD

As to `CC(=O)OC1C(=O)[C@]2(C)C(O)CC3OC[C@@]3(OC(C)=O)C2C(OC(=O)c2ccccc2)[C@]2(O)CC(OC(=O)C(O)C(NC(=O)c3ccccc3)c3ccccc3)C(C)=C1C2(C)C` (some centres undefined), the nuclei count, normalised worked out at 124% in assay [1] (setting [3]); 89.9% in assay [1] (setting [4]); 58.2% in assay [1] (setting [5]); 49% in assay [1] (setting [6]); 47.4% in assay [1] (setting [7]); 43.5% in assay [1] (setting [8]). Also, the nuclei count, normalised in assay [1] (setting [9]) stood at 42%; in assay [1] (setting [10]), 43.9%; in assay [1] (setting [11]), 33.4%; in assay [1] (setting [12]), 39.5%; in assay [1] (setting [13]) it was 44%; in assay [1] (setting [14]) it was 119%. In addition, the nuclei count, normalised was 71.2% in assay [1] (setting [15]); 36.2% in assay [1] (setting [16]); 29.7% in assay [1] (setting [17]); 28.6% in assay [1] (setting [18]); 29.2% in assay [1] (setting [19]); 26.7% in assay [1] (setting [20]). Also, the nuclei count, normalised in assay [1] (setting [21]) turned out to be 28.6%; in assay [1] (setting [22]) it was 27.2%; in assay [1] (setting [23]), 26.4%; in assay [1] (setting [24]), 28.4%. The p53-positive nuclei, normalised in assay [2] (setting [25]) was 0.615% (inactive); in assay [2] (setting [26]), 7.83% (inactive); in assay [2] (setting [27]), 11.3% (inactive); in assay [2] (setting [28]), 5.37% (inactive); in assay [2] (setting [29]), 2.36% (inactive); in assay [2] (setting [30]), 1.56% (inactive). The p53-positive nuclei, normalised in assay [2] (setting [31]) is 0.755% (inactive); in assay [2] (setting [32]) it was 1.14% (inactive); in assay [2] (setting [33]), -0.197% (inactive); in assay [2] (setting [34]) it was 0.0812% (inactive); in assay [2] (setting [35]), 0.227% (inactive); in assay [2] (setting [36]) it was -0.0449%. Moreover, the p53-positive nuclei, normalised was 0.807% in assay [2] (setting [37]); 1.13% in assay [2] (setting [38]); -0.0184% in assay [2] (setting [39]); 0.131% in assay [2] (setting [40]); 0.31% in assay [2] (setting [41]); 0.493% in assay [2] (setting [42]). Besides, the p53-positive nuclei, normalised is 0.16% in assay [2] (setting [43]), -0.232% in assay [2] (setting [44]), 0.515% in assay [2] (setting [45]) and 0.00376% in assay [2] (setting [46]).
Take `CN(C)Cc1ccc(S(=O)(=O)n2ccc(C=CC(=O)NO)c2)cc1`: the nuclei count, normalised in assay [1] (setting [11]) turned out to be 86.4%; in assay [1] (setting [22]), 84%. The p53-positive nuclei, normalised in assay [2] (setting [33]) is 2.58% (inactive); in assay [2] (setting [44]), 5%.
Take `Cc1[nH]c2ccccc2c1CCNCc1ccc(C=CC(=O)NO)cc1`: the nuclei count, normalised in assay [1] (setting [11]) was found to be 37%; in assay [1] (setting [22]), 20.2%. The p53-positive nuclei, normalised in assay [2] (setting [33]) is 107% (active); in assay [2] (setting [44]), 92.9%.
In the same order, the values of `Cc1[nH]c2ccccc2c1CCNC(=O)c1cccs1` are 115%, 109%, -0.163% (inactive) and -0.341%.
Regarding `NC(=O)c1ncn(C2OC(CO)C(O)C2O)c1O` (centres undefined), the nuclei count, normalised in assay [1] (setting [3]) worked out at 107%; in assay [1] (setting [4]) it was 106%; in assay [1] (setting [5]), 114%; in assay [1] (setting [6]), 113%; in assay [1] (setting [7]), 103%; in assay [1] (setting [8]), 107%. The nuclei count, normalised in assay [1] (setting [9]) was 112%; in assay [1] (setting [10]), 97.9%; in assay [1] (setting [12]) it was 106%; in assay [1] (setting [13]) it was 104%; in assay [1] (setting [14]), 106%; in assay [1] (setting [15]) it was 107%. Besides, the nuclei count, normalised in assay [1] (setting [16]) turned out to be 110%; in assay [1] (setting [17]) it was 108%; in assay [1] (setting [18]), 107%; in assay [1] (setting [19]), 107%; in assay [1] (setting [20]) it was 113%; in assay [1] (setting [21]), 105%. Further, the results for the nuclei count, normalised in assay [1] (setting [23]) and in assay [1] (setting [24]) were 108% and 102%, respectively. The p53-positive nuclei, normalised is -0.204% (inactive) in assay [2] (setting [25]); -0.0465% (inactive) in assay [2] (setting [26]); 0.0159% (inactive) in assay [2] (setting [27]); -0.0544% (inactive) in assay [2] (setting [28]); -0.167% (inactive) in assay [2] (setting [29]); -0.128% (inactive) in assay [2] (setting [30]). The p53-positive nuclei, normalised is -0.0645% (inactive) in assay [2] (setting [31]); -0.129% (inactive) in assay [2] (setting [32]); -0.208% (inactive) in assay [2] (setting [34]); -0.16% (inactive) in assay [2] (setting [35]); -0.239% in assay [2] (setting [36]); -0.0183% in assay [2] (setting [37]). The p53-positive nuclei, normalised in assay [2] (setting [38]) is -0.139%; in assay [2] (setting [39]) it was -0.19%; in assay [2] (setting [40]), -0.128%; in assay [2] (setting [41]), 0.0805%; in assay [2] (setting [42]), -0.0891%; in assay [2] (setting [43]), -0.183%. In addition, the values for the p53-positive nuclei, normalised in assay [2] (setting [45]) and in assay [2] (setting [46]) were -0.128% and -0.0747%, respectively.
For `O=C(c1cn2cccnc2n1)N1CCCC(Cn2cc(C3CCCC3)nn2)C1` (centres undefined), the nuclei count, normalised worked out at 84.5% in assay [1] (setting [47]) and 92.1% in assay [1] (setting [48]). The p53-positive nuclei, normalised is -0.0576% (inactive) in assay [2] (concentration not given here) and -0.142% in assay [2] (setting [49]).
As for `C#C[C@]1(O)CC[C@@H]2[C@@H]3CCc4cc(O)ccc4[C@@H]3CC[C@@]21C`, the nuclei count, normalised was determined as 97.1% in assay [1] (measured here: cell number at 24 h, Library stock concentration: 80 uM); 108% in assay [1] (measured here: cell number at 24 h, Library stock concentration: 400 uM); 101% in assay [1] (measured here: cell number at 24 h, Library stock concentration: 2 mM); 72.9% in assay [1] (setting [13]); 108% in assay [1] (measured here: cell number at 48 h, Library stock concentration: 80 uM); 108% in assay [1] (measured here: cell number at 48 h, Library stock concentration: 400 uM). The nuclei count, normalised in assay [1] (measured here: cell number at 48 h, Library stock concentration: 2 mM) was 102%; in assay [1] (setting [24]), 30.5%. The p53-positive nuclei, normalised in assay [2] (Library stock concentration: 80 uM) is 0.0565% (inactive); in assay [2] (Library stock concentration: 400 uM) it was 0.0172% (inactive); in assay [2] (Library stock concentration: 2 mM), 0.0704% (inactive); in assay [2] (setting [35]) it was 76.1% (inactive); in assay [2] (measured here: p53 positive nuclei at 24 h, Library stock concentration: 80 uM), -0.0527%; in assay [2] (measured here: p53 positive nuclei at 24 h, Library stock concentration: 400 uM) it was 0.068%. Besides, the p53-positive nuclei, normalised came out at 0.0711% in assay [2] (measured here: p53 positive nuclei at 24 h, Library stock concentration: 2 mM) and 6.02% in assay [2] (setting [46]).
Take `C#C[C@]1(O)CCC2C3CCc4cc(O)ccc4C3CC[C@@]21C` (some centres undefined): the nuclei count, normalised in assay [1] (setting [47]) stood at 85.4%; in assay [1] (setting [48]), 37.7%. The results for the p53-positive nuclei, normalised in assay [2] (concentration not given here) and in assay [2] (setting [49]) were 83% (active) and 8.99%, respectively.
In the case of `C#C[C@@]1(O)CC[C@H]2[C@@H]3CCc4cc(O)ccc4[C@@H]3CC[C@@]21C`, the nuclei count, normalised in assay [1] (setting [11]) worked out at 80.8%; in assay [1] (setting [22]), 66.7%. Besides, the p53-positive nuclei, normalised was 15.7% (inactive) in assay [2] (setting [33]) and 2.17% in assay [2] (setting [44]).
